# Test results: PubChem BioAssay (NCATS)
# Records with an inconclusive call do not appear. Unmarked numbers belong to inactive results. Activity calls are given as the source filed them. The call rests on the fitted dose curve; in most records, active means well fitted inhibition curve with a large enough effect; inconclusive means small, poorly fitted or top-dose-only effect; inactive means no such curve, though single readings can be large or run the other way.
# Molecular target: Retinaldehyde dehydrogenase 3 (Homo sapiens) (UniProt P47895)
# Assay: qHTS for Inhibitors of the Aldehyde Dehydrogenase Family (ALDH1A3) Primary screen (AID 2061315);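 further: plate controls were DMSO vehicle for no effect and reference inhibitor for full effect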
# Details: ALDH inhibition qHTS; series mostly up to 56 µM; activity change, negative = inhibition: at the top concentration
Structure (SMILES),"activity change, negative = inhibition [%]",Potency
Cc1cc(C(=O)N2CCCCc3ccccc32)ccc1CNC(=O)N1CCC[C@H]1C(=O)N(C)C,6.54,
CNCCCC1(c2ccccc2)OC(C)(C)c2ccccc21 (stereo not given),-10.5,
CCC(C(C)O)n1ncn(-c2ccc(N3CCN(c4ccc(OCC5COC(Cn6cncn6)(c6ccc(F)cc6F)C5)cc4)CC3)cc2)c1=O (stereo not given),-2.61,
c1ccc(CN(CC2=NCCN2)c2ccccc2)cc1,-0.0922,
COc1cc(NC(=O)c2cc(C3CC3)on2)c(OC)cc1Cl,-7.04,
COc1cccc(-c2cc(NCc3ccc4c(c3)OCO4)nc(N)n2)c1,21.8,
COc1ccc(-c2nc(-c3cc(C(F)(F)F)cc(C(F)(F)F)c3)n(Cc3ccc(C(N)=O)cc3)c2-c2ccc(OC)cc2)cc1,9.63,
CC1(C)CCC(C)(C)c2cc(C3(c4ccc(C(=O)O)cc4)OCCO3)ccc21,-8.25,
O=C(Nc1ccc(CN2CCOCC2)cc1)c1ccc(-c2cccc(Cl)c2)o1,-13.1,
NS(=O)(=O)c1ccc(N2CCN(CC[C@@H]3OCCc4ccccc43)CC2)cc1,-8.26,
O=C(NCCCN1CCC2(CC1)OCc1ccccc12)[C@H]1CCCN1Cc1ccccc1,-0.924,
CN[C@@H]1[C@@H](O)[C@@H](O[C@@H]2[C@@H](O)[C@H](O[C@H]3O[C@@H]([C@@H](C)NC)CC[C@H]3N)[C@@H](N)C[C@H]2N)OC[C@]1(C)O,-3.69,
CCn1c2ccccc2c2cc(CNC)ccc21,,inactive
Cc1onc(-c2ccccc2Cl)c1C(=O)N(C)c1ccc(Cl)cc1,-15,
COc1ccc(Cl)cc1[C@@]1(F)C(=O)Nc2cc(C(F)(F)F)ccc21,2.09,
O=C(NCCCn1ccnc1)c1cc(-c2ccco2)on1,-6.62,
O=C(CC1NCCC[C@H]1O)Cn1cnc2cc(Br)c(Cl)cc2c1=O (stereo not given in full),-12.2,
CCC1C(=O)N(C)c2cnc(Nc3ccc(C(=O)NC4CCC(N5CCN(CC6CC6)CC5)CC4)cc3OC)nc2N1C(C)C (stereo not given),18,
CS(=O)(=O)NCC1CCC(Nc2nc3c(s2)CCSc2ccccc2-3)CC1 (stereo not given),8.17,
CC(NC(=O)CCc1nc2ccccc2c(=O)[nH]1)c1ccccc1 (stereo not given),-9.76,

Structure (SMILES),"activity change, negative = inhibition [%]",Potency
CN(C)c1nc(Cc2ccc(NC(=O)c3ccc4ccccc4c3)cc2)nc(Cl)c1CC(=O)O,0.028,
CCNC(=O)N1CCCN(c2ccc(C(=O)NCCc3ccc(Cl)cc3Cl)cc2NC(=O)c2cccc(Cl)c2)CC1,17,
CCc1c(CC(N)=O)c2cc(OCCCP(=O)(O)O)ccc2n1Cc1ccccc1,3.53,
CC[C@H]1CN(c2nc(N)c(C(N)=O)nc2Cl)CCN1C1CCN(Cc2ccc(Cl)cc2)CC1,-13.8,
CC(C)CCNc1ncccc1C(=O)N1CCN(Cc2ccccc2)CC1,26.2,
CCCc1ccc(OCC(=O)N(Cc2nc(-c3cccnc3)no2)C(C)C)cc1,13.1,
Cc1c(C(=O)Nc2ccc(N3CC(C)OC(C)C3)nc2)cccc1-c1ccc(OC(F)(F)F)cc1 (stereo not given),16.3,
COCCN1CCC(C(=O)NO)(S(=O)(=O)c2ccc(Oc3ccc(OC(F)(F)F)cc3)cc2)CC1,-19.7,
CC1(C)CCC(C)(C)c2cc(C#Cc3ccc(C(=O)O)cc3)ccc21,-14,
O=C(NCCN1CCC(n2c(=O)[nH]c3ccccc32)CC1)c1ccc2ccccc2c1,2.9,
O=C(c1cn(Cc2cncn2Cc2ccc(Br)cc2)cc1-c1cccc2ccccc12)N1CCOCC1,12.2,
Cc1nc(C(=O)N2CCC[C@H]2Cc2nnc(-c3ccccc3)o2)c(-c2ccccc2F)s1,0.445,
Cc1cc(-c2nncc3c(C(C)(C)C)c(OCc4ncnn4C)nn23)no1,22.5,
CCC(C)n1cc(C)c2c(C(=O)NCc3c(C)cc(C)[nH]c3=O)cc(-c3ccc(N4CCNCC4)nc3)cc21 (stereo not given),1.12,
CN(C)C(=O)NC1(c2ccccc2)CCN(CCC[C@]2(c3ccc(Cl)c(Cl)c3)CCCN(C(=O)c3ccccc3)C2)CC1,2.84,
COc1cc(-c2cn(C3CCc4c(F)cccc4N(CC(F)(F)F)C3=O)nn2)ccc1-n1cnc(C)c1 (stereo not given),4.62,
Cc1onc(-c2c(Cl)cccc2Cl)c1CC(=O)NCc1ccc(OCC(F)(F)F)nc1,14.4,
CCNC(=O)c1noc(-c2cc(Cl)c(O)cc2O)c1-c1ccc(OC)cc1,1.88,
CCNC(=O)[C@H]1O[C@H](n2cnc3c(NCC(c4ccccc4)c4ccccc4)nc(C(=O)NCCNC(=O)NC4CCN(c5ccccn5)CC4)nc32)[C@H](O)[C@@H]1O,16.8,
COc1cc(C(=O)NCC2(N(C)C)CCCC2)cc(OC)c1OCc1ccccc1,-11.7,
